The results in this text go back to PubChem BioAssay (NCI).

This is part of a sample that, as a whole, favours compounds with a hit. Of some 83,000 tested, about 20% had one in any assay.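 Results are percent growth after 48 hours of single-concentration exposure. 100 means growth as in untreated cells, lower positive values show inhibition; negative values down to -100 show cell death.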 Values without a mark were called inactive. Calls of active or inactive are those of the source. How the source made its calls: active means growth percent below 10; inactive means the rest.

Common to all, as to assay: NCI-60 one-dose screen, 48 h (100 = growth as untreated, 0 = no growth, -100 = all killed)
Holding throughout (settings): 10 µM unless noted

Assay [1] relates to SR leukemia.
The test system of assay [2] is RPMI-8226 leukemia.
Assay [3] concerns OVCAR-8 ovarian.
Assay [4] has as its system OVCAR-5 ovarian.
For assay [5], the system named is OVCAR-4 ovarian.
Assay [6] deals with OVCAR-3 ovarian.
Assay [7] has as its system HS 578T breast.
The test system of assay [8] is NCI/ADR-RES ovarian.
In assay [9] the test system is SK-OV-3 ovarian.
Assay [10] concerns IGROV1 ovarian.

On to `c1ccc(CCSc2ncnc3nc[nH]c23)cc1`, for which the growth in assay [1] was 52.8%; in assay [2], 82.1%; in [3], 66.9%; in [4], 114%; in assay [5], 84.8%; in assay [6] it was 116%. The growth in assay [7] was 100%; in assay [8], 99.2%.
Take `COc1ccc(C(=O)/C=C/c2ccc(OCc3ccccc3)c(OC)c2)cc1OC`: the growth in assay [1] is 11.2%; in assay [2], -3.1% (active); in assay [3], 17.4%; in assay [4], 107%; in assay [9], 91%; in assay [10], 84.3%. For the same compound, the growth was 10.3% in assay [6], 94.7% in assay [7] and 36.4% in assay [8].
Take `CC(=O)OC1CCC2(C)C(CCC3C4CC=C(C(C)=O)C4(C)OC(=O)CC32)C1` (stereo not given): the growth in assay [1] was -48.4% (active); in [2], -31.7% (active); in [3] it was -20.4% (active); in [4] it was 75.1%; in assay [9], 109%; in assay [10], 61.5%. Further, the growth is -36.2% (active) in assay [6], 75.1% in [7] and 37.5% in assay [8].
Turning to `CCCNC(=O)Oc1ccc(/C(=C(\C)c2ccccc2)c2ccc(OCCN3CCCCC3)cc2)cc1`, the growth was 9.19% (active) in assay [1]; 57.7% in assay [2]; 75.3% in assay [3]; 78.2% in assay [4]; 83% in [5]; 84.8% in [10]. In addition, the growth is 75.6% in assay [6], 66.8% in assay [7] and 77.2% in assay [8].
For the compound `COC(=O)C1=C(C(=O)ONCCN(C)C)C2C=CC1(C(Cc1ccccc1)Nc1ccc(F)cc1)O2` (stereo not given), the growth in assay [1] was 10.7%; in assay [2], 71.2%; in assay [3], 97.7%; in assay [4] it was 100%; in assay [5], 94.5%; in [10] it was 92.4%. The figures for the growth in assay [6], in [7] and in assay [8] were 39.9%, 125% and 102%, respectively.
As for `Cn1c(=O)c2[nH]c(CCCc3nc4c([nH]3)c(=O)n(C)c(=O)n4C)nc2n(C)c1=O`, the growth in assay [1] was 129%; in assay [2], 107%; in [3], 90.4%; in assay [4] it was 122%; in [5], 118%; in [7] it was 116%. Further, the growth in assay [8] is 109%.
Regarding `FCc1nc2nc(Cl)c(Cl)nc2[nH]1`, the growth was 95.9% in assay [1]; 97% in assay [2]; 102% in assay [3]; 93.3% in assay [4]; 108% in assay [10]; 108% in assay [6]. The growth is 101% in assay [7] and 107% in assay [8].
Turning to `CC1(C)NCCC[C@]2(C)[C@H]3CC=C4[C@@H]5C[C@@](C)(CO)CC[C@]5(C)CC[C@@]4(C)[C@]3(C)CC[C@@H]12`, the growth in assay [1] was -1.3% (active); in assay [2], 20.1%; in assay [3], 83.4%; in assay [4], 83.3%; in assay [5], 60.8%; in [10], 56.7%. Moreover, the figures for the growth in assay [6], in [7] and in assay [8] were 72.4%, 52.7% and 74.2%, respectively.
Turning to `Cc1ccc(Nc2cc(=S)nc(N)[nH]2)cc1C`, the growth is 97.5% in assay [1]; 100% in assay [2]; 97.4% in assay [3]; 100% in assay [4]; 108% in assay [5]; 96% in assay [10]. The growth is 115% in assay [6], 98.6% in [7] and 105% in assay [8].
For the compound `C#Cc1cccc(NC(=O)Nc2cccc(N=C=S)c2)c1`, the growth in assay [1] is 88.9% [8.25 µM]; in [2] it was 99.3% [8.25 µM]; in [3] it was 98.6% [8.25 µM]; in assay [4] it was 102% [8.25 µM]; in assay [5], 99.6% [8.25 µM]; in assay [10], 98.4% [8.25 µM]. Also, the growth in [6] was 115% [8.25 µM]; in assay [7], 95.6% [8.25 µM]; in assay [8], 106% [8.25 µM].
In the case of `CN1CCN(C(=O)[C@]2(C)CC[C@]3(C)CC[C@]4(C)C(=CC(=O)[C@@H]5[C@@]6(C)CCC(=O)NC(C)(C)[C@@H]6CC[C@]54C)[C@@H]3C2)CC1`, the growth in assay [1] was 77.6%; in assay [2] it was 99.7%; in assay [3], 99.8%; in [4] it was 110%; in [5], 92.1%; in assay [10], 99.9%. Further, the growth is 101% in [6], 88.1% in assay [7] and 96.6% in [8].
Regarding `NC(=S)N/N=C/c1ccc(OC(=O)COc2cc(Cl)c(Cl)cc2Cl)cn1`, the growth in assay [1] was 1.38% (active); in [2] it was 76.4%; in assay [3] it was 26.1%; in [4], 115%; in assay [9] it was 99.5%; in assay [10], 63.8%. Further, the growth is 59.2% in assay [6], 114% in assay [7] and 26.9% in assay [8].
On to `CC1NC(=S)NC(=O)/C1=C/c1cc(=O)oc2c1ccc1ccccc12` (stereo not given), for which the growth was 94% in assay [1]; 102% in assay [2]; 87.5% in [3]; 105% in [4]; 95.7% in assay [5]; 91.9% in [10]. Also, the growth in [6] is 100%; in assay [8] it was 92.7%.
On to `O=c1[nH]c(=O)[nH]c(=S)[nH]1`, for which the growth in assay [1] is 106%; in assay [2] it was 106%; in assay [3], 101%; in [4], 102%; in assay [5] it was 109%; in assay [10] it was 102%. The growth in assay [6] was 119%; in assay [7], 99.3%; in assay [8] it was 105%.
Regarding `COc1cc(-c2nc3occn3c2-c2ccnc(NCCNS(=O)(=O)c3ccc(Cl)cc3)n2)ccc1F`, the growth in assay [1] was 71.9%; in [2], 48.8%; in [3], 85.4%; in [4], 118%; in assay [5] it was 78.6%; in assay [10] it was 64.6%. Further, the growth in assay [6] was 114%; in [7], 77.8%; in [8], 82.2%.
